An excerpt weighted towards active compounds, which were near 1% of everything screened.
Glioma ERSR ind = qHTS for Inducers of the Endoplasmic Reticulum Stress Response (ERSR) in Human Glioma: qHTS. U87-MG GRP78 promoter luciferase reporter, 16 h. Potency, µM, without a hit: at the highest dose activation, actives largely listed as activators. 420,000 compounds, 0.02% hits. AID 602332, 2012; active means well fitted activation curve with a large enough effect; inconclusive means small, poorly fitted or top-dose-only effect; inactive means no such curve, though single readings can be large or run the other way; further: potency means the concentration at half of the fitted maximal effect; series mostly up to about 76 µM; % of control where 0% means no effect; nearly all actives have a fitted effect of over 35% in size
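ERSR induction read as luciferase luminescence (Bright-Glo, 10 min at room temperature) in stably transfected human U87-MG glioma cells exposed to compounds for 16 h, using GRP78 as sensor.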
hERG WT inh = qHTS for Inhibitors of KCHN2 3.1: Wildtype qHTS | U2OS, BacMam KCNH2, thallium flux FluxOr; active compounds read low | activity change, % at 1.84 µM | 340,000 compounds, 0.37% hits;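 active means maximum activity change below -70%; inconclusive means maximum activity change between -70% and -50%; inactive means maximum activity change above -50%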; further: on the % scale 0 is the no-effect control and ±100 the full control effect
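U2OS cells transduced with wild-type KCNH2 virus are loaded with FluxOr dye for 45 min, and thallium flux is measured in kinetic reads before and after stimulation buffer. Rate constants are normalized to DMSO controls.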
KCNH2 3.1 block = qHTS for Inhibitors of KCHN2 3.1: Mutant qHTS; Potassium voltage-gated channel subfamily H member 2, brain isoform KCNH2 3.1 (human); U2OS KCNH2 3.1, thallium flux FluxOr; active compounds read low; activity change, % (tested at about 1.8 µM); 340,000 compounds, 0.95% hits; AID 720553, 2013;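 active means maximum activity change below -70%; inconclusive means maximum activity change from -70% to -50%; inactive means maximum activity change above -50%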;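 further: thallium influx rate constant from kinetic fluorescence after stimulation buffer; on the % scale 0 is the no-effect control and ±100 the full control effect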
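We transduce U2OS cells with the mutant 3.1 virus, culture them overnight, load FluxOr with Red40 quencher for 45 min, then add stimulation buffer and read kinetically for 2 min to derive a normalized rate constant.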
TRPML1 agonist = qHTS for Agonists of the Human Mucolipin Transient Receptor Potential 1 (TRPML1) | TRPML1-expressing cells, Ca2+ dye fluorescence, FDSS | Mucolipin-1 (Homo sapiens), Q9GZU1 | activation, % (test concentration not listed) | 410,000 compounds, 0.12% hits; in the data active means activation above about 50%; inconclusive means mostly about 30% to 49%; further: 0% is about no effect
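Kinetic FDSS Ca2+ read in Tet-induced TRPML1-DL cells (ABD Ca8 dye plus quencher, 45-90 min RT loading): baseline, then compound, then 110 s agonist window; EC80 agonist 54-4 at 4uM final added afterwards for a 110 s antagonist window.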
TSG101-PTAP inh = qHTS Assay for Iinhibitors of HIV-1 Budding by Blocking the Interaction of PTAP/TSG101. Tumor susceptibility gene 101 protein (Homo sapiens), Q99816. Potency, µM (doses to about 115 µM), without a hit: at the highest dose activity change, negative = inhibition, most hits filed as inhibitors. Fluorescence polarization, FITC-PTAP peptide / Tsg101 binding. 340,000 tested, under 10 active; active means well fitted inhibition curve with a large enough effect in the main read-out, with a control signal flat, not every such curve was filed as active; inconclusive means small, poorly fitted or top-dose-only effect, or effect the other way, or a change in a side signal; inactive means no such curve, though single readings can be large or run the other way; further: potency means the concentration at half of the fitted maximal effect; % of control where 0% means no effect
Target sequence (Q99816 whole entry, looked up): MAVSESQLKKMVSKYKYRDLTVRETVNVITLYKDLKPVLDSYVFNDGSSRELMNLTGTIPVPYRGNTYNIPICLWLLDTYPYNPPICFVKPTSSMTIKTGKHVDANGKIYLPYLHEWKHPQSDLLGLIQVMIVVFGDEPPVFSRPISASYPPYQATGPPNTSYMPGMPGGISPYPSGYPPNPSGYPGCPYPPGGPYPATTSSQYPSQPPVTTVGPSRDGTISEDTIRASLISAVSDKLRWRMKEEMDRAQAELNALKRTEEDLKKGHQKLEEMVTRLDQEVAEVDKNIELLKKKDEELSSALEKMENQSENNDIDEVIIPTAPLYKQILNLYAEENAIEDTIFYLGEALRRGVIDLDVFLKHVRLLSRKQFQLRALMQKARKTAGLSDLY
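Fluorescence polarization binding of Tsg101 binding domain (10 uM final) to FITC-labeled PTAP peptide (50 nM final) in HEPES pH 7.5 buffer with NaCl, Tween 20, EDTA, TCEP. Compounds added before peptide; binding 20 min at RT.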
TRPML1 inh = qHTS for Inhibitors of the Human Mucolipin Transient Receptor Potential 1 (TRPML1); AID 624415, 2012; activity change, negative = inhibition, % (no concentration beside the values); TRPML1-inducible cells, Ca2+ dye fluorescence, FDSS; active compounds read low; inhibition of EC80 agonist-evoked calcium signal; 390,000 compounds, 0.02% hits; in the data active means activity change below about -50%; inconclusive means between about -30% and that limit;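 further: stimulus is agonist 54-4 at its EC80 concentration; on the % scale 0 is the no-effect control and ±100 the full control effect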
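Tet-induced TRPML1-DL cells loaded with Ca8 no-wash calcium dye were read kinetically on FDSS. Compound addition was followed by EC80 agonist 54-4 (4 uM final); inhibition was read over 110 s.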
An asterisk follows results filed as active; i = inactive; ? = inconclusive; . = no result given; ! = not confirmed by another sample.

SMILES	Glioma ERSR ind	hERG WT inh	KCNH2 3.1 block	TRPML1 agonist	TSG101-PTAP inh	TRPML1 inh
CCCN1CCC(N2CCN(c3cccc(C(F)(F)F)c3)CC2)CC1	-2%	-16	-97*	0	-5%	-23
OC1(c2cccs2)CN(c2ccccc2)C2=[N+]1CCCC2 (stereo not drawn)	-4%	15	-8	2	-5%	26
CCOC(=O)/C(C#N)=C1/C=CN(Cc2ccccc2)C=N1	-1%	-249*	7	-1	2%	0
Nc1ccc(Sc2nc3ccccc3[nH]2)cc1	2%	-84*	7	0	-8%	-16
CCOc1ccc(CSC2=NCCN2)cc1[N+](=O)[O-]	-5%	8	-91*	0	-5%	-9
O=C(c1cc(-c2ccc(O)cc2)on1)N1CCCCCC1	-1%	6	-3	3	-2%	-52*
Cc1cccc(N2CCN(C(=O)CCS(=O)(=O)c3ccc(Br)cc3)CC2C)c1 (stereo not drawn)	0%	1	-18	3	-7%	21
CCCN(CCC)CCNC(=O)CCC(=O)Nc1ccc2nc(N3CCOCC3)cc(C)c2c1	-4%	3	-174*	-1	-1%	76
Cc1ccc(C)c(CN2C[C@H](Sc3ccccn3)C[C@H]2C(=O)Nc2ccc3sc(C)nc3c2)c1	-3%	.	.	.	.	.
O=C(NC1CCCCCC1)c1ccc(Br)o1	3%	0	-2	1	-1%	-19
COc1ccc(C(=O)NC(=S)N(Cc2ccccc2)Cc2ccccc2)cc1	-1%	-102*	-11	3	-2%	10
COc1cc(-c2cnc3ccccc3c2)cc2c1OCCN(C(=O)CCC(=O)c1ccc(F)cc1)C2	-2%	.	.	.	.	.
O=C(c1ccc2c(c1)OCO2)C1CCCN(Cc2ccc(OC(F)F)cc2)C1 (stereo not drawn)	-3%	-8	-94*	1	-3%	45
Cc1ccccc1CN1CCc2nnc(C(C)NC(=O)c3cc(F)ccc3F)n2CC1 (stereo not drawn)	-4%	.	.	.	.	.
Cc1ccc(CNc2ncnc3sc(C(=O)N4CCCC(C(N)=O)C4)c(C)c23)o1 (stereo not drawn)	-2%	.	.	.	.	.
O=C(CC1(c2cccc(F)c2)CC(=O)N(Cc2cccnc2)C1=O)N1CCCCCCC1 (stereo not drawn)	-3%	.	.	.	.	.
CN1CCN2c3ccccc3Cc3ccccc3C2C1 (stereo not drawn)	35µM*!	-7	1	-1	0%	-9
CO/N=C(\C(=O)N[C@@H]1C(=O)N2C(C(=O)OCOC(=O)C(C)(C)C)=C(C)CS[C@H]12)c1csc(N)n1	0%	.	.	.	.	.
FC(F)(F)c1nc(N2CCCC2)ncc1-c1nnnn1-c1ccccc1	-1%	-12	0	52*	-1%	-10
COc1cccc(O)c1CN1CCC(C(=O)Nc2ccc(-c3cccc(C)c3)cc2)CC1	-4%	-42	-99*	0	0%	20
CC(C)CN1CCNC(=O)C1CC(=O)NCCc1cnn(-c2ccccc2)c1 (stereo not drawn)	-2%	3	-114*	2	1%	-5
CCN(CC(=O)NCC1CCCO1)S(=O)(=O)c1ccc(Cl)cc1 (stereo not drawn)	-1%	-80*	1	0	-6%	-14
COC(=O)c1c(OCc2ccccn2)cc(=O)n2c1CCN(Cc1ccc3c(c1)CCCN3C)CC2	-2%	.	.	.	.	.
Cc1c(C(=O)N2CCN(c3ccc(F)cc3)CC2)sc2ncnc(N3CCN(c4ccccn4)CC3)c12	-1%	3	-76*	1	-7%	-5
COc1c(OC(C)=O)ccc(/C=C/c2ccc3ccccc3n2)c1[N+](=O)[O-]	6%	-3	-77*	2	-1%	-10
SMILES	Glioma ERSR ind	hERG WT inh	KCNH2 3.1 block	TRPML1 agonist	TSG101-PTAP inh	TRPML1 inh
COc1cccc(-c2nc3cc4c(cc3cc2CN(C(=O)c2csc(C)n2)C2CC2)CCC4)c1OC	-3%	.	.	.	.	.
Cc1ccc(C(=O)N2CCN(c3ccc(NC(=O)c4ccc(Br)o4)cc3)CC2)cc1	-7%	14	-83*	2	-5%	11
Brc1ccccc1/C=N/Nc1ccc2ccccc2n1	4%	3	-42	1	-1%	-8
CCCCCn1c(=O)c(C(=O)c2ccccc2)nc2ccccc21	-5%	-120*	-78*	2	-1%	16
CC(=O)N1CCC[C@H]1C(=O)NCC1Cc2cc(-c3cccc(OC(F)(F)F)c3)ccc2O1 (stereo partly drawn)	-2%	.	.	.	.	.
Cc1ccc(NC(=S)NCCN(C2CCCCC2)C2CCCC2)cc1	-3%	1	-73*	0	-8%	28
Cc1ccc(C2CCN(C(=O)c3cnn(-c4ccc(C)cc4)c3C3CCN(C(=O)OC(C)(C)C)CC3)C2)cc1 (stereo not drawn)	-3%	.	.	0	.	9
COc1ccc(NC(=O)N(C)[C@H]2C[C@H]3c4[nH]c5ccccc5c4CCN3C[C@H]2[C@H](C)O)cc1	6%	-2	0	-1	.	1
CC1CCN(C(=O)c2ccccc2NC(=O)Nc2ccccc2)CC1	-1%	-4	4	0	-4%	-5
CCOC(=O)c1cnc2c(Cl)cccc2c1NCCCN1CCOCC1	-1%	-1	-5	.	-9%	.
CC(=O)c1cccc(N(C(=O)c2ccco2)C(C(=O)NC2CCCC2)c2ccc(N3CCOCC3)cc2)c1 (stereo not drawn)	-2%	i	19	0	-3%	-3
CCOc1ccc(C(=O)Nc2cccc(-c3nc4ccccc4[nH]3)c2C)cc1[N+](=O)[O-]	3%	-6	-78*	2	-6%	4
COC(=O)c1cc(CNC(=O)c2cccc(N(C)C)c2)cc(NC(=O)c2ccccc2Cl)c1	-7%	.	.	.	.	.

Assay outcomes: PubChem, National Center for Advancing Translational Sciences (NCATS)
